Screens deposited in PubChem BioAssay by Johns Hopkins Ion Channel Center.
An excerpt weighted towards active compounds, which were near 1.6% of everything screened.
KCNQ2 enhance = potentiators of rat KCNQ2 potassium channel; hit rate 0.54% among 310,000; B-score at 10 µM; CHO-K1 KCNQ2, FluxOR thallium flux fluorescence; stronger effect = higher value; Potassium voltage-gated channel subfamily KQT member 2 (Rattus norvegicus), O88943;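 active = fluorescence ratio B-score at least 3 SD of library B-scores, with initial fluorescence B-score within 3 of them, cut at about 5.3 in these data; same plate scores as AID 2156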;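 note: B-score of peak minus minimum over baseline fluorescence ratio after K+ and Tl+ stimulus; positive B-score means potentiation of KCNQ2 with more thallium influx and brighter signal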
KCNQ2 inh = rat KCNQ2 potassium channel inhibitors, primary screen, cell-based, CHO-K1, FluxOR thallium flux, B-score. AID 2156, 2009. 20 min; stronger effect = lower value. Potassium voltage-gated channel subfamily KQT member 2 (Rattus norvegicus), O88943. B-score at 10 µM. hit rate 1.1% among 310,000;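 active = fluorescence ratio B-score at most minus 3 library SDs, with starting brightness B-score within 2 library SDs, cut at about -5.5 in these data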
Kir21 confirm = mouse Kir2.1 channel blockers, retest, confirmation, cell-based, FluxOR thallium flux, duplicate; Tl flux remaining, % of negative control (stronger effect = lower value), % at 10 µM; Kir2.1-expressing cells, FluxOR thallium flux fluorescence; stronger effect = lower value; shares compounds with KCNQ2 enhance; hit rate 41% among 2,300;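 active = Primary-screen hit whose thallium flux fell at least 3 control SD below untreated wells in both duplicates, with normal baseline fluorescence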
Target sequence (P35561 whole entry, looked up): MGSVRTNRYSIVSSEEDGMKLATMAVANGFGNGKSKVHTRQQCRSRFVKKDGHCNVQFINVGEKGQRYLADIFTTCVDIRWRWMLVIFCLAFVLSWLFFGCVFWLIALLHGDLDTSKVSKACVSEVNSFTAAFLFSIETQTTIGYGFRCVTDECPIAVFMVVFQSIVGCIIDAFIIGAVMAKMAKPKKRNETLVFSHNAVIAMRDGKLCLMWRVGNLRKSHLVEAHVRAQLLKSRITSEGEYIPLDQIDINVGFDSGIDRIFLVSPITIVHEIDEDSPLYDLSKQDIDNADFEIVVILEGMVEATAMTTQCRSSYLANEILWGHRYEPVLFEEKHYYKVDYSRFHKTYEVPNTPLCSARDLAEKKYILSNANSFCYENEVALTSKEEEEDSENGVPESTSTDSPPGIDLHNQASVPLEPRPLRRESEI
HEK293 ctr = parental HEK293 activity in Kir2.1 inhibitor counter-screen | parental HEK293 cells, FluxOR thallium flux fluorescence; 0% = unstimulated blank wells | hit rate 19% among 2,300 | shares compounds with KCNQ2 enhance | FluxOR signal as % of negative control (100 = no effect), % at 10 µM;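 active = dye signal at least 3 control SD above or below untreated wells in both duplicates, raw fluorescence within 3, either direction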;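 note: percent is based on the flux ratio of peak minus minimum fluorescence over baseline F0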
CHO-K1 Tl ctr = nonspecific thallium flux increase in parental CHO-K1, confirmation, counter-screen for KCNQ2 potentiator project, cell-based, FluxOR thallium flux, duplicate | activity increase over 3SD of controls, % at 10 µM | parental CHO-K1 cells, FluxOR thallium flux fluorescence; zero = vehicle mean+3SD, 100% = vehicle-minus-blank window | AID 2282, 2010 | shares compounds with KCNQ2 enhance | hit rate 43% among 1,200;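 active = signal rise of at least 3 SD above the untreated control mean, in both duplicate wells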;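 note: counter screen of KCNQ2 potentiator hits so any rise reflects channel-independent effects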
KCNQ1 pot spec = human KCNQ1 channel potentiation off-target, confirmation, selectivity assay for KCNQ2 potentiator project, cell-based, CHO, FluxOR thallium flux | CHO KCNQ1 stable, FluxOR thallium flux fluorescence; beyond 3SD, as % of vehicle-control signal | hit rate 28% among 1,200 | shares compounds with KCNQ2 enhance | activation over 3SD threshold, % at 10 µM;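 active = fluorescence ratio rise of at least 3 SD of vehicle wells above their mean, in both replicate wells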
KCNQ2 pot conf = rat KCNQ2 channel potentiators, confirmation, cell-based, CHO, FluxOR thallium flux, duplicate; CHO-KCNQ2 cells, FluxOR thallium flux fluorescence; shares compounds with KCNQ2 enhance; potentiation, less the hit threshold, % at 10 µM; hit rate 68% among 1,200;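 active = fluorescence ratio rising 3 SD or more over the vehicle control mean in both replicates, plus primary screen hit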;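 note: peak minus minimum thallium fluorescence divided by baseline after K/Tl stimulus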
Kir21 spec = mouse Kir2.1 channel activation off-target, confirmation, selectivity assay for KCNQ2 potentiator project, cell-based, HEK293, FluxOR thallium flux; activity over 3SD threshold, % at 10 µM; AID 2345, 2010; HEK293 Kir2.1, FluxOR thallium flux fluorescence; hit rate 2% among 1,200; shares compounds with KCNQ2 enhance;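 active = fluorescence ratio rise of at least 3 SD above the vehicle-control mean, seen in both replicates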
KCNQ2 W236L pot = potentiators of retigabine-insensitive KCNQ2 W236L, mechanism study for KCNQ2 potentiator project, cell-based, rat KCNQ2 W236L, CHO, automated patch clamp; AID 2558, 2010; hit rate 10% among 940; automated patch clamp current; current increase over 3SD of negative controls (%), stronger effect = higher value, % at 25 µM; shares compounds with KCNQ2 enhance;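 active = current increase at least 3 SD of the untreated controls above them in both duplicate recordings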
Hits are given with their value; . = inactive; / = not tested or not shown.

SMILES	KCNQ2 enhance	KCNQ2 inh	Kir21 confirm	HEK293 ctr	others
COc1ccc(CCN(C)C(=O)c2cc(=O)c3ccccc3o2)cc1OC	/	.	/	/
CC1CCc2c(sc(NC(=O)c3ccccc3C(=O)O)c2C#N)C1 (centres undefined)	.	.	/	/
NC(=O)c1cc2cc(Cl)ccc2o/c1=N/NC(=O)c1cccs1	/	.	/	/
CCOC(=O)C1(CCOC)CCN(Cc2nc(C(C)C)cs2)CC1	/	.	/	/
Cc1cc(C(=O)Nc2ccncc2)c2ccccc2n1	.	.	/	/
CCN1C(=O)C(=O)N(Cc2ccc(OC)c(F)c2)C1=O	.	.	/	/
CCc1ccc(CCC(=O)Nc2ccc(C)cc2C)o1	6.01	.	.	.	CHO-K1 Tl ctr=.;KCNQ1 pot spec=.;KCNQ2 pot conf=1.0;Kir21 spec=.;KCNQ2 W236L pot=.
O=C(COc1cccc2ccccc12)Nc1ccc(Cl)cc1C(=O)O	7.2	.	.	129.0%	CHO-K1 Tl ctr=.;KCNQ1 pot spec=.;KCNQ2 pot conf=23.1;Kir21 spec=.;KCNQ2 W236L pot=.
COc1ccc(OC)c(CCNC(=O)c2cccc(NC(=O)C3=C(C)OCCS3)c2)c1	.	.	/	/
Cc1ccc2c(CC(=O)OCc3nc(N)nc(Nc4ccccc4C)n3)coc2c1	11.4	.	.	.	CHO-K1 Tl ctr=16.6;KCNQ1 pot spec=.;KCNQ2 pot conf=14.7;Kir21 spec=.;KCNQ2 W236L pot=.
COc1cccc(/C=N/n2c(-c3cc(C)[nH]n3)n[nH]c2=S)c1OC	/	.	/	/
COc1ccccc1CNC(=O)C1=C(C)C(=O)OC12CCC(C)CC2 (centres undefined)	/	.	/	/
CCN(CC)S(=O)(=O)c1ccc(Cl)c(OC)c1	.	.	/	/
COc1cccc(N2CCN(C(=O)c3ccc(Cl)c(NC4=NC5CS(=O)(=O)CC5S4)c3)CC2)c1 (centres undefined)	.	.	/	/
O=C(COc1ccc(Cl)cc1)NNC(=O)CSc1nncs1	.	.	/	/
CCn1c(=O)n(CC)c2cc(NC(=O)C(C)c3ccccc3)c(Br)cc21 (centres undefined)	22.4	.	.	.	CHO-K1 Tl ctr=.;KCNQ1 pot spec=.;KCNQ2 pot conf=94.9;Kir21 spec=.;KCNQ2 W236L pot=.
CCCc1ccc2oc(C(=O)N3CCCC3)c(C)c2c1	.	.	/	/
Oc1c(Br)cc(/C=N/n2c(-c3ccccc3)n[nH]c2=S)c(Br)c1O	/	.	/	/
O=C(c1ccccc1)c1ccc(OCC(O)CNCc2cccc(Cl)c2)cc1 (centres undefined)	/	.	48%	.
NC1=NC[C@H](Cc2ccccc2)N1CCCCC1CCCCC1	/	.	32.0%	.
Cc1cc(S(=O)(=O)Nc2ccc3ccccc3c2)c(C)s1	.	.	/	/
COc1ccc2c(c1)Sc1ccccc1N2CCN(C)C	/	.	/	/
CN1CCC(=C(c2ccccc2)c2ccc(Br)cc2)CC1	/	.	37.5%	.
O=C(c1cc(-c2ccc(Cl)cc2)nc2ccccc12)N1CCOCC1	/	.	/	/
CCN1C(=O)[C@H]2[C@@H](c3ccc(C)cc3)N3C(=O)N(c4ccccc4)C(=O)[C@@]3(C)[C@H]2C1=O	.	.	/	/
SMILES	KCNQ2 enhance	KCNQ2 inh	Kir21 confirm	HEK293 ctr	others
CC(/C=C1\SC(=S)N(NS(=O)(=O)c2ccccc2)C1=O)=C\c1ccccc1	12.2	.	.	259.5%	CHO-K1 Tl ctr=0.8;KCNQ1 pot spec=63.0;KCNQ2 pot conf=56.4;Kir21 spec=.;KCNQ2 W236L pot=.
COc1ccc(-c2cc(C(=O)NCC(c3ccccc3)N(C)C)c3ccccc3n2)cc1OC (centres undefined)	/	.	/	/
Cc1nn(C(C)C(=O)NCc2cccs2)c(C)c1[N+](=O)[O-] (centres undefined)	.	.	/	/
CC(NC(=O)C12CC3CC(CC(C3)C1)C2)c1ccc2c(c1)OCCO2 (centres undefined)	.	.	/	/
C/C(=N\NC(=O)c1cc2ccccc2cc1O)c1ccccn1	5.9	.	.	166%	CHO-K1 Tl ctr=.;KCNQ1 pot spec=3.0;KCNQ2 pot conf=.;Kir21 spec=.
CN(C)CCN(C(=O)c1ccc2c(c1)OCCO2)c1nc2cc3c(cc2s1)OCO3	/	.	/	/
O=C(c1cccc(Cl)c1)N(Cc1ccco1)C1CCS(=O)(=O)C1 (centres undefined)	/	.	/	/
COc1cc(CNCc2ccccn2)ccc1OCc1c(Cl)cccc1Cl	.	.	40.5%	.
COc1cc(/C=N/NC(=O)c2cccc([N+](=O)[O-])c2)cc(OC)c1O	.	.	/	/
COc1cccc(NC(=S)N2c3ccccc3CC2C)c1 (centres undefined)	.	.	/	/
O=C(Nc1ccc(F)cc1)Nc1ccccc1F	.	.	/	/
Cc1ccc(C(=O)N/C(=C\c2ccc(-c3cccc([N+](=O)[O-])c3)o2)C(=O)NCCCN(C)C)cc1	.	.	/	/
Cc1cc2nccc(-c3cccnc3)n2n1	.	.	/	/
CC(C)[C@H](NC(=O)[C@H]1N2C(=O)c3ccccc3C2SC1(C)C)C(=O)NCc1ccco1 (some centres undefined)	/	.	/	/
Cc1ccc(S(=O)(=O)CCCS(=O)(=O)c2ccc(C)cc2)cc1	/	.	67%	.
C/C(=N\OCc1ccccc1)c1c(O)cc(C(C)C)n(-c2ccccc2)c1=O	/	.	/	/
CN1CCN(C(=O)CSc2nc(-c3ccco3)cc(C(F)(F)F)n2)CC1	.	.	/	/
CCN1CCN(S(=O)(=O)c2ccc(Cl)c(C(=O)Nc3nnc(C)s3)c2)CC1	/	.	/	/
CCCc1nc(SCC(=O)Nc2ccccc2)c2c(=O)n(C)c(=O)n(C)c2n1	.	.	/	/
COc1ccc2nc(N=NC3=C(O)CC(C)(C)CC3=O)sc2c1	.	.	/	/
COc1ccccc1NC(=O)C1CCN(S(=O)(=O)c2ccc3c(c2)NC(=O)CO3)CC1	/	.	/	/
Cc1cc(C)n(-c2nc(NCCN(C)C)c3c4c(sc3n2)COC(C)(C)C4)n1	.	.	/	/
Cc1ccc(-n2cccc2C(=S)N=P(N(C)C)(N(C)C)N(C)C)cc1	/	.	.	.
C=CCn1c(SCc2ccc(Br)cc2F)nc2cc(C(=O)O)ccc2c1=O	5.3	.	.	.	CHO-K1 Tl ctr=.;KCNQ1 pot spec=.;KCNQ2 pot conf=.;Kir21 spec=.;KCNQ2 W236L pot=.
CCCCCCCCCCCC(=O)NC(C(=O)OCC)C(O)c1cccc([N+](=O)[O-])c1 (centres undefined)	.	.	/	/
COc1ccc(S(=O)(=O)Nc2c(O)ccc3ccccc23)cc1OC	8	.	.	.	CHO-K1 Tl ctr=29;KCNQ1 pot spec=1.9;KCNQ2 pot conf=23;Kir21 spec=.;KCNQ2 W236L pot=.
Oc1ccc(Br)cc1/C=N/n1c(C2CCCCC2)n[nH]c1=S	7.39	.	.	.	CHO-K1 Tl ctr=69.7;KCNQ1 pot spec=.;KCNQ2 pot conf=.;Kir21 spec=.
